Compounds with a hit are over-represented: about 32% of the library has one in this group of screens.
CYP2C9 inhib – blockers of cytochrome P450 2C9 activity – biochemical, luminescence, ADME assay, primary screen. P11712. CYP2C9 Supersomes, luciferin-H conversion. inhibition, % at 5 µM. 96,000 tested, 20% active;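 active means blocking of liver enzyme CYP2C9 beyond about 50% at 5 µM, limit read from the data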
Target sequence (P11712 whole entry, looked up): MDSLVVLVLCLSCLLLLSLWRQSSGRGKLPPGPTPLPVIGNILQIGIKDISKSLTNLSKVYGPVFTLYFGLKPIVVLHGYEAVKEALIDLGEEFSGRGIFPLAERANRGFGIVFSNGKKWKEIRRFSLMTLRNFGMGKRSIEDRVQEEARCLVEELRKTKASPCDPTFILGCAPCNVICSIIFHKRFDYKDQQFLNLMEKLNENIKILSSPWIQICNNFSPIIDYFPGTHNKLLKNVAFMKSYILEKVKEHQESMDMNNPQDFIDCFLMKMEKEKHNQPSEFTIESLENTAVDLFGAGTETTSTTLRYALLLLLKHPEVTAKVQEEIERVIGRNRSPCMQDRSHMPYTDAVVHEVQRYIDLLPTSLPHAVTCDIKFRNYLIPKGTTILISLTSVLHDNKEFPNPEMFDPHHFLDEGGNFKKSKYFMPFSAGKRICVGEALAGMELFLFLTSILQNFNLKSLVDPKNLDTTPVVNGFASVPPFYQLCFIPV
PostGolgi yeast – phenotypic screen on post-Golgi transport, primary screen; post-Golgi transport phenotypic cell assay; inhibition, % at 10 µM; 98,000 tested, 0.9% active; AID 739, 2007;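 further: yeast cells grown in 1536-well plates; yeast grown about 18 h at 30C before absorbance read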
PostGolgi ctrl – growth inhibition of yeast control strain, primary screen, counter-screen for post-Golgi transport modulator project; efflux-deficient yeast background strain, growth absorbance A615, 16 h; inhibition, % at 10 µM; 98,000 tested, 5% active; AID 738, 2007
CYP2C9 activ – human CYP2C9 activators, primary screen, biochemical, luminescence; Cytochrome P450 2C9 (Homo sapiens), P11712; recombinant CYP2C9, luciferin-H conversion; hits give high values; factor 1 = untreated enzyme, 0 = blocked; activation factor at 5 µM; 96,000 tested, 1.4% active; AID 1024, 2008;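 active means activation factor of 2 or more for CYP2C9 at a 5 µM dose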;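 further: 0 = sulfaphenazole-blocked wells and 1 = vehicle-only wells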
CYP2C19 inhib – blockers of cytochrome P450 2C19 activity – biochemical, luminescence, ADME assay, primary screen; AID 778, 2007; 96,000 tested, 21% active; inhibition, % at 5 µM; CYP2C19 Supersomes, luciferin-H EGE luminescence, 30 min; P33261;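 active means CYP2C19 inhibition above a set limit at 5 µM in the primary screen, cut at about 50% in these data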;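 further: plate controls were negative control wells for no effect and 2.5 mM tranylcypromine positive control for full effect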
CYP2C19 activ – human CYP2C19 activators, primary screen, biochemical, luminescence; Cytochrome P450 2C19 (Homo sapiens), P33261; recombinant CYP2C19, luciferin-H EGE luminescence; hits give high values; 0 = fully inhibited enzyme, 1 = untreated enzyme; activation factor at 5 µM; 96,000 tested, under 10 active; AID 1025, 2008;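 active means activation factor of at least 2 at 5 µM in the primary screen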;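 further: 0 = wells with 2.5 mM tranylcypromine and 1 = vehicle-only wells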
* = called active by the depositor; . = no result given. Unless noted, no stated cut-off is given here; in the data, active means inhibition above about 30%; inactive means the rest.

SMILES	CYP2C9 inhib	PostGolgi yeast	PostGolgi ctrl	CYP2C9 activ	CYP2C19 inhib	CYP2C19 activ
CC(=O)Nc1ccc(N2CCN(C(C)=O)CC2)cc1	-8	-3	9	1.1	-14	1.1
Cc1ccc(NC(=O)CN2C(=O)S/C(=C\c3cccn3-c3cccc(C(=O)O)c3)C2=O)c(C)c1	42	3	-2	0.6	11	0.9
CCC(NC(=O)c1cccc(Cn2cc([N+](=O)[O-])cn2)c1)c1ccc(C(C)C)cc1 (centres undefined)	96*	-5	8	0	44	0.6
Cn1c(C(C#N)C(=O)c2ccco2)nc2ccccc21 (centres undefined)	51*	0	6	0.5	5	0.9
NC(=O)C1CCN(C(=O)c2cc(S(=O)(=O)N3CCOCC3)c(Cl)cc2Cl)CC1	0	-1	7	1	4	1
CCOC(=O)c1c(C)oc2ccc(O)c(CN3CCCCC3)c12	-7	-5	4	1.1	-2	1
COc1cccc(C2=CC(c3ccc(N(C)C)cc3)n3nnnc3N2)c1 (centres undefined)	-9	18	-2	1.1	-11	1.1
N#CC1=C(Nc2ccccc2)SC=C(c2ccc(Br)cc2)N=C1N1CCOCC1	-20	20	3	1.2	-2	1
COc1ccc(-c2cc(C(F)F)nc(-n3nc(C)cc3C)n2)cc1	2	-1	31*	1	1	1
CC(NC(=O)CN1C(=O)COc2ccccc21)c1ccccc1 (centres undefined)	-116	15	4	2.2*	89*	0.1
Nc1c2c(nc3ccc(Br)cc13)N(c1ccccc1)CC2	87*	4	10	0.1	89*	0.1
O=C(Cc1cn2ccsc2n1)NCc1ccccc1	-22	-2	9	1.2	46	0.5
CC(C)(C)NC(=O)CN(Cc1cccs1)C(=O)c1csnn1	15	-10	31*	0.8	37	0.6
CCCCC(C(=O)NC(C)(C)C)N(Cc1ccco1)C(=O)c1snc(C(N)=O)c1N (centres undefined)	70*	-1	7	0.3	58*	0.4
CN(C)c1ccc(CNC(=O)CN(C)S(=O)(=O)c2cccc3cccnc23)cc1	44	-7	-2	0.6	70*	0.3
O=[N+]([O-])c1cccnc1N1CCC(c2cc(-c3ccc(Cl)cc3Cl)n[nH]2)CC1	85*	2	59*	0.1	37	0.6
CSc1nc(C)c2c(n1)N(c1ccc(C(F)(F)F)cc1)CC2	9	1	5	0.9	21	0.8
Cc1cccc(OCC(=O)O/N=C(\N)Cc2ccc(Cl)cc2)c1	-7	30*	-2	1.1	1	1
COC(=O)c1ccccc1NS(=O)(=O)c1ccc(O)c(C(=O)O)c1	91*	-3	-1	0.1	9	0.9
Cc1ccc(N(C(=O)CCC(=O)Nc2cc(C)on2)C(C(=O)NC2CCCC2)c2cccs2)cc1 (centres undefined)	89*	0	36*	0.1	95*	0.1
Cc1ccccc1-n1nnnc1SCc1csc(-c2ccccc2)n1	93*	-7	25	0.1	97*	0
N#Cc1c(-c2ccco2)cc(C2CC2)nc1SCC(=O)c1ccccc1	2	-2	7	1	16	0.8
CCc1sc(-c2c(C#N)c(N)nc3c2CCCCCC3)cc1[N+](=O)[O-]	8	2	11	0.9	2	1
COc1ccc(S(=O)(=O)Nc2ccccc2OC)cc1C	-186	-1	9	2.9*	100*	0
CC(C#N)On1c(SC(C)C#N)nc2ccccc2c1=O (centres undefined)	30	-4	13	0.7	11	0.9
SMILES	CYP2C9 inhib	PostGolgi yeast	PostGolgi ctrl	CYP2C9 activ	CYP2C19 inhib	CYP2C19 activ
O=c1c2ccccc2c(-c2ccccc2)nn1Cc1ccc(Cl)cc1	58*	-8	6	0.4	66*	0.3
COC(=O)c1c(NC(=O)c2ccco2)sc(C(=O)N2CCCC2)c1C	61*	18	4	0.4	26	0.7
COc1ccc(C2SCC(=O)N2CC23CC4CC(CC(C4)C2)C3)cc1 (centres undefined)	15	16	60*	0.9	-6	1.1
Cc1cc(NC(=O)Cn2c(=O)c3c(ncn3CCC(C)C)n(Cc3ccccc3)c2=O)no1	.	2	22	.	.	.
COCCCNC(=O)c1ccccc1SC	-33	2	-2	1.3	-15	1.1
CCCN(CCC)C(=O)CSc1nc2ccsc2c(=O)n1NC(=O)c1ccccc1	66*	8	3	0.3	-13	1.1
COCCNC(=O)C(c1ccco1)N(C(=O)Cn1nnc2ccccc21)c1cc(C)ccc1C (centres undefined)	12	-13	4	0.9	36	0.6
COc1ccc(Br)cc1C(=O)Nc1ccc(N2CCN(S(C)(=O)=O)CC2)cc1	-97	-3	6	2*	16	0.8
Cc1cc(NC(=O)c2cc3ncc(Br)cn3n2)no1	17	0	9	0.8	-8	1.1
CS(=O)(=O)N(Cc1ccccc1)c1ccc(C(=O)N2CCc3ccccc3C2)cc1	63*	15	0	0.4	46	0.5
CCn1cc(C(C)NC(=O)COc2ccc(Cl)cc2C)c(C)n1 (centres undefined)	82*	-3	8	0.2	62*	0.4
O=C(CNCC1CCCO1)Nc1ccccc1N1CCOCC1 (centres undefined)	14	3	-11	0.9	-4	1
NC1=NC(=Nc2ccccc2)c2ccccc21	10	7	8	0.9	14	0.9
CSCC[C@H](NC(=O)c1nn(C)c(=O)c2ccccc12)c1nc2ccccc2[nH]1	94*	-19	6	0.1	41	0.6
COC(=O)Nc1ccc(S(=O)(=O)N2CCCC(C(=O)Nc3cccc4c3OCCO4)C2)cc1 (centres undefined)	83*	-6	12	0.2	64*	0.4
CCCCCOc1ccc(NS(C)(=O)=O)cc1	26	-3	5	0.7	10	0.9
COc1ccc(S(=O)(=O)N(C)CC(=O)NCc2cccnc2)cc1C	-84	-2	19	1.8	80*	0.2
C=CCN(C(=O)CNS(=O)(=O)c1ccccc1)C(C(=O)NCCOC)c1ccncc1 (centres undefined)	7	-5	-11	0.9	6	0.9
O=C(Cn1[nH]c(=O)c2ccccc2c1=O)N1CC=C(c2ccccc2)CC1	67*	-1	14	0.3	81*	0.2
Cc1noc(/C=C/N(C)C)c1S(=O)(=O)NC1CCCCC1	30	0	25	0.7	26	0.7
CCN(CC(=O)Nc1ccc(S(N)(=O)=O)cc1)S(=O)(=O)c1cc(C)ccc1OC	97*	13	6	0	-5	1.1
CCC(=O)Oc1ccc(C2N(C(=O)CC)CCN2S(=O)(=O)c2ccc(C)cc2)cc1OC (centres undefined)	32	3	5	0.7	20	0.8
C/C(=N\NC(=O)c1cccc(F)c1)c1ccc(Br)s1	-1	-4	0	1	8	0.9
O=C(c1cc(-c2cccs2)on1)N1CCN(c2ccc(F)cc2)CC1	22	4	11	0.8	12	0.9
